Records with an inconclusive call do not appear. Activity calls are given as the source filed them. Calls come from the whole dose curve; as a rule, active = well fitted cell-killing curve with a large enough effect; inconclusive = small, poorly fitted or top-dose-only effect, or effect the other way; inactive = flat fitted curve, though single readings scatter.
What was measured:
Assay in all cases: Primary qHTS to identify gynecologic anti-cancer compounds using libraries of approved drugs and bioactive compounds (AID 1345084); note: nearly all actives have a fitted effect of over 55% in size
CAOV3 = settings: Gynecologic cancer cell panel viability, ATPlite luminescence, 48 h; series mostly up to 57.5 µM
Procedure, shortened: (§1)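 Luminescence from the ATPlite ATP-monitoring reagent indicates viable cell number; lower signal means cytotoxicity. Cells received compound 16 h after seeding and were exposed for 48 h across five concentrations.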

CASKI = settings: Gynecologic cancer cell panel viability, ATPlite luminescence, 48 h; series mostly up to 57.5 µM
Procedure, shortened: as §1

Es-2 = settings: Gynecologic cancer cell panel viability, ATPlite luminescence, 48 h; series mostly up to 57.5 µM
Procedure, shortened: as §1

HeLa = settings: Gynecologic cancer cell panel viability, ATPlite luminescence, 48 h; series mostly up to 57.5 µM
Procedure, shortened: as §1

Hek293T = settings: Gynecologic cancer cell panel viability, ATPlite luminescence, 48 h, control line for the selectivity index; series mostly up to 57.5 µM
Procedure, shortened: as §1

JEG-3 = settings: Gynecologic cancer cell panel viability, ATPlite luminescence, 48 h; series mostly up to 57.5 µM
Procedure, shortened: as §1

OV90 = settings: Gynecologic cancer cell panel viability, ATPlite luminescence, 48 h; series mostly up to 57.5 µM
Procedure, shortened: as §1

PA-1 = settings: Gynecologic cancer cell panel viability, ATPlite luminescence, 48 h; series mostly up to 57.5 µM
Procedure, shortened: as §1

SKOV3 = settings: Gynecologic cancer cell panel viability, ATPlite luminescence, 48 h; series mostly up to 57.5 µM
Procedure, shortened: as §1

Tov-21-G = settings: Gynecologic cancer cell panel viability, ATPlite luminescence, 48 h; series mostly up to 57.5 µM
Procedure, shortened: as §1

Tov112D = settings: Gynecologic cancer cell panel viability, ATPlite luminescence, 48 h; series mostly up to 57.5 µM
Procedure, shortened: as §1

Measured: Potency

O=C(C1CC1)N1CC[C@@H](Cc2n[nH]c(=O)n2-c2ccc(-c3ccc4occc4c3)cc2)C1
inactive: all assays above

C=C1C(=O)O[C@H]2[C@H]1[C@@H](OC(=O)C(C)CO)C[C@@]1(C)[C@H](O)CCC(=O)[C@H]21 (stereo not given in full)
inactive: all assays above

COc1cc([C@@H]2Oc3c(OC)cc(CCCO)cc3[C@@H]2CO[C@@H]2O[C@H](CO)[C@@H](O)[C@H](O)[C@H]2O)ccc1O
inactive: all assays above

O=C(O)c1ccc(CCCc2ccc(OCCc3ccc(F)cc3)cc2)o1
inactive: all assays above

O=C(/C=C/c1ccccc1)OCC1=CC[C@@H]2C(C(=O)O)=CO[C@@H](O[C@@H]3O[C@H](CO)[C@@H](O)[C@H](O)[C@H]3O)[C@H]12
inactive: all assays above

COC(=O)CC1(O)C(=O)Nc2ccccc21 (stereo not given)
inactive: all assays above

CC1(C)CC2C(C1)C1(C)CCC13OC3(CO)C2O (stereo not given)
inactive: all assays above

O=C(NC[C@H](O)CN1CCc2ccccc2C1)c1cc(NC2COC2)ncn1
inactive: all assays above

CC(=O)N[C@H]1CCN(c2ccc(C3=NOC(CN[S+](=O)([O-])C(C)C)C3)cc2F)C1 (stereo not given in full)
inactive: all assays above

COc1cccc(-n2nc(C(=O)O)cc2-c2ccc(C3CCCCC3)c(Cl)c2)c1
inactive: all assays above

CC1=C(CC(=O)O)c2cc(F)ccc2C1=Cc1ccc(S(C)(=O)=O)cc1
inactive: all assays above

C=CCc1ccc(O[C@@H]2O[C@H](CO[C@@H]3O[C@H](CO)[C@@H](O)[C@H](O)[C@H]3O)[C@@H](O)[C@H](O)[C@H]2O)c(O)c1
inactive: all assays above

COC(=O)[C@]12C(=O)C(C)=C(O)[C@@]1(C)C(C)=CC1[C@@]34CC[C@@H](OC(C)=O)C(C)(C)C3[C@H](C[C@]12C)OC4=O (stereo not given in full)
inactive: all assays above

O=C(NN1CCCCC1)c1nn(-c2ccc(Cl)cc2Cl)c(-c2ccc(C#Cc3ccc(C(F)(F)F)cc3)s2)c1CNS(=O)(=O)N1CCCC1
inactive: all assays above

O=C1NC(Cc2ccc(O)cc2)C(=O)N2CCCC12 (stereo not given)
inactive: all assays above
